Results reported in publication PMC4336329 (PLoS ONE, 2015).
Screen size: about 310,000 compounds; about 2,200 (0.71%) showed an effect of 50% or more. Effects have a minus sign here. What follows is part of a selection rich in strong results, with near analogues and random picks from the rest.

The compounds below were run against human ether-à-go-go-related gene (hERG) potassium channel (human, UniProt Q12809) (assay: primary screen, population patch clamp on CHO cells stably expressing hERG; higher = less effect of the substance).
Sequence of human ether-à-go-go-related gene (hERG) potassium channel (Q12809 whole entry, looked up): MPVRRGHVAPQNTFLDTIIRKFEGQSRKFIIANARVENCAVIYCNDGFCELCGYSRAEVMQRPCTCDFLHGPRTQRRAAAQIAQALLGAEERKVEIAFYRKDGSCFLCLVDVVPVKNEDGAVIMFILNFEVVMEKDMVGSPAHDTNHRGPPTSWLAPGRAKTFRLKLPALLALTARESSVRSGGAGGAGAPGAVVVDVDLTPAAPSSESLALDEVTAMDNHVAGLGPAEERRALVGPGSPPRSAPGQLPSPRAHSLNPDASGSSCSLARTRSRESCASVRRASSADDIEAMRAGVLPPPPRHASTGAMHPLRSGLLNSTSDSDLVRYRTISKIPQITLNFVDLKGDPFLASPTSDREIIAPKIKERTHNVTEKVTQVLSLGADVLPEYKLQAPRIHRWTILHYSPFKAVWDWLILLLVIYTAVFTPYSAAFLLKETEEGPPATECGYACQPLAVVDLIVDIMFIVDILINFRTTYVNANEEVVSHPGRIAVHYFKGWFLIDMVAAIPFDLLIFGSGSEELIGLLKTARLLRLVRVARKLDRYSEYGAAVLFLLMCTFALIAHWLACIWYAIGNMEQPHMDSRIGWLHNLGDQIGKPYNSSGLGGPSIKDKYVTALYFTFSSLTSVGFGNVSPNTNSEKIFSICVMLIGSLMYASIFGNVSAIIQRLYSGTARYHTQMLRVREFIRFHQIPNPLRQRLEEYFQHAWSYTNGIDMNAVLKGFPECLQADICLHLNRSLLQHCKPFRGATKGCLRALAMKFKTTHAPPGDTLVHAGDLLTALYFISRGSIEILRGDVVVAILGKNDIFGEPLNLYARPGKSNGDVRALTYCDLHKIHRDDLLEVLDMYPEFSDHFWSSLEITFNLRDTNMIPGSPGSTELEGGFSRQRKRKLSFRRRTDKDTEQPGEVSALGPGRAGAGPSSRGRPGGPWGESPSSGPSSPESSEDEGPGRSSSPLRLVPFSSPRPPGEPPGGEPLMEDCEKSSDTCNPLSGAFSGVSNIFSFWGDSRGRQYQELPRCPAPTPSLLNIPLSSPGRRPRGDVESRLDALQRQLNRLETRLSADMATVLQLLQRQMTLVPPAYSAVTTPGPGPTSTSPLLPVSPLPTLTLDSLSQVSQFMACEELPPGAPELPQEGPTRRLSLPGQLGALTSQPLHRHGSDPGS

Compound	hERG current change (%, negative = inhibition) at 1uM [%]
CCC(=O)N1CCN(c2ccc(Cl)cc2NC(=O)c2cccc([N+](=O)[O-])c2)CC1	-32
CCN1CCN(c2ncnc3sc(C)c(-c4ccccc4)c23)CC1	-25.9
COc1ccc(OCC(=O)N2CCC(n3nccc3NC(=O)C3CC3)CC2)cc1	-1.98
Cc1ccc(C(=O)N/C(=C/c2ccccc2F)C(=O)NCCCn2ccnc2)cc1	-22.5
O=C(COc1ccc(F)cc1)Nc1c(C(=O)N2CCC(N3CCCCC3)CC2)oc2ccccc12	-33.8
Cn1nc2c(c1C(=O)N1CCCC(C(=O)c3cc(F)ccc3F)C1)CCCC2 (stereo not shown)	10.8
COc1ccc(CCNC(=O)CC2Nc3ccccc3NC2=O)cc1OC (stereo not shown)	12.7
Cc1cc(N2CCC(C)CC2)nc(-n2nc(C)cc2C)n1	-9.09
Cc1cc(C)c2cc(CN(CCN3CCCC3)C(=O)Nc3ccc(F)cc3)c(=O)[nH]c2c1	-57.9
CCc1ccc(-c2nc(CN3CCC(C(=O)NCCN(CC)c4ccccc4)CC3)c(C)o2)cc1	-15.6
CCN(CC(=O)NCc1ccc(F)cc1)C(=O)CN1CCN(c2ccc(OC)cc2)CC1.O=C(O)C(=O)O	-21.1
COc1ccccc1CCNC(=O)C(=O)NCC1OCCN1S(=O)(=O)c1cc(F)ccc1F (stereo not shown)	8.74
CN(C)CCNc1nc2c(c(=O)[nH]c(=O)n2C)n1CC(O)COc1ccc(Cl)cc1Cl (stereo not shown)	-30.6
O=C(O)c1ccc(S(=O)(=O)N(CCc2ccccc2)Cc2ccc(Cl)cc2)cc1	11.5
CCCCc1c(O)nc2sccn2c1=O	5.53
O=C(NCc1ccco1)c1cnc2ccccn2c1=O	5.25
Cc1cc(N2CCN(S(=O)(=O)c3ccc4ccccc4c3)CC2)n2ncnc2n1	-48.4
Cc1cccc(OCC(=O)Nc2ccc3c(c2)nc(CCN2CCN(C)CC2)n3C)c1	-6.31
CC(C)CCC(CCN1CCOCC1)c1ccc2c(c1)OCO2.Cl (stereo not shown)	-76.8
CCOc1ccc(-n2c(-c3ccc(Cl)cc3)c[n+]3c2SCC3)cc1.[Br-]	-60.8
CCC(C)n1c(=N)c(C#N)cc2c(=O)n3cccc(C)c3nc21 (stereo not shown)	-16.6
CC(C(=O)Oc1ccc2c(c1)OCO2)N1C(=O)c2ccccc2C1=O (stereo not shown)	-1.93

Compound	hERG current change (%, negative = inhibition) at 1uM [%]
O=C(COC(=O)c1cc[n+]([O-])cc1)Nc1cc([N+](=O)[O-])ccc1Cl	13.7
COc1cc(CN2CCC(n3nccc3NC(=O)c3ccccc3OC)CC2)ccc1F	-77.6
COc1ccc2c(c1)c(C(=O)O)c(C)n2CC(C)C	-2.31
CC1(c2nnc(-c3cccc(Cl)c3)o2)CC(c2ccccc2F)=NO1 (stereo not shown)	8.2
CCOC(=O)c1c(NC(=O)C2C3C=CC(C3)C2C(=O)O)sc2c1CCC(CC)C2 (stereo not shown)	14
CCC(NS(=O)(=O)c1ccc(C)cc1)C(=O)N1CCOCCOCCOCC1 (stereo not shown)	20.3
COc1ccccc1NC(=O)Cn1nnc(-c2ccccc2NC(=O)c2ccco2)n1	14.7
COc1ccc(C(=O)C2CCCN(C3Cc4ccccc4C3)C2)c(OC)c1 (stereo not shown)	-68.2
CN(CC(=O)Nc1ccccc1Cl)C(=O)COC(=O)/C=C/c1ccc(C(F)(F)F)cc1	16.2
COC(=O)c1c(NC(=O)CSc2ncn[nH]2)sc(C)c1C	11.2
CCN(CC)Cc1c(O)ccc2occ(C(=O)c3ccccc3)c12	-57.3
Nc1c2c(nc3ccn(Cc4ccccc4)c(=O)c13)CCC2	-59
CC(C)N(C)CCOC(=O)/C=C/c1ccccc1.Cl	12
O=C(Nc1ccc2oc(-c3ccc4ccccc4c3)nc2c1)c1ccc2c(c1)OCCO2	16.3
CC(C)=CC(=O)N1CCCC(N2CCN(c3ccc(F)cc3)CC2)C1 (stereo not shown)	19.1
O=C(NS(=O)(=O)c1ccccc1)c1ccccc1O	0.636
COc1ccc(CCC(=O)Nc2ccc(Cn3ccnc3)cc2)cc1	10.4
COc1cc(/C=N/NC(=O)C2CCN(CC(O)COCc3ccccc3)CC2)cc(OC)c1OC (stereo not shown)	-34.2
C=CCNC(=O)C1CCN(c2cc(C)nc(-c3ccccc3)n2)CC1	-12.2
N=c1c2c(-c3ccccc3)c(-c3ccccc3)oc2ncn1Cc1ccco1	9.94
O=C1C2C3C=CC(C3)C2C(=O)N1CCN1CCN(S(=O)(=O)/C=C/c2ccccc2)CC1 (stereo not shown)	11
CCc1cc2c(NCCN3CCCCC3)ncnc2s1.Cl	-55.9

Compound	hERG current change (%, negative = inhibition) at 1uM [%]
CCCSC1=C(C#N)C(c2ccc(Cl)cc2Cl)CC(=O)N1 (stereo not shown)	11.8
C/C(N)=C(/C#N)C(=O)CSc1nc2cc(Cl)ccc2s1	-7.65
O=C(Nc1ccccc1)c1cc2ccccc2o1	8.25
COc1ccc(C(=O)NCCCn2ccnc2)cc1[N+](=O)[O-]	3.98
COc1c(Cl)cc(Cl)cc1CNCCNCC(C)O.Cl (stereo not shown)	5.98
O=C(CCCC(=O)N1CCN(c2ccc([N+](=O)[O-])cc2)CC1)c1ccccc1	-66
COc1ccc(CN2CCN(CCCc3ccccc3)C(CCO)C2)c(O)c1 (stereo not shown)	-71.2
CC1CC(C)CN(Cc2nc(N)nc(Nc3ccc4ccccc4c3)n2)C1 (stereo not shown)	-61.1
Cc1cc(Br)ccc1OCCN1CCCC1.O=C(O)C(=O)O	-7.85
COc1cccc(NC(=S)N(CCCN2CCCC(C)C2)Cc2cccs2)c1 (stereo not shown)	-30.2
COc1ccc(CNC(=O)CSc2nnc(-c3cccnc3)n2N)cc1	7.27
Cc1cccc(OCC(O)Cn2c(=N)n(CCN3CCOCC3)c3ccccc32)c1.Cl (stereo not shown)	-8.29
Cc1cc(C(=O)N2CCCC(N3CCN(c4ccccc4C)CC3)C2)n(C)n1 (stereo not shown)	-87.7
O=C(O)COc1ccc(C(NC(=O)c2c(F)cccc2F)NC(=O)c2c(F)cccc2F)cc1	16.9
CCC(=O)c1ccc(OCC(O)CN2CCOCC2)cc1 (stereo not shown)	17.8
COc1cc(C2SCCS2)cc(Br)c1Oc1ncccc1[N+](=O)[O-]	10.3
Cc1cccn2c(=O)c3cc(C(=O)NC(C)C)c(=N)n(Cc4ccncc4)c3nc12	-67.2
CCc1ccc(N(CC(=O)Nc2ccccc2C(=O)N2CCOCC2)S(C)(=O)=O)cc1	8.28
CCc1ccc(CN2CCC(n3nccc3NC(=O)c3ccc4c(c3)OCO4)CC2)cc1	-58.4
COc1cn(-c2ccccc2)nc1C(=O)OCC(=O)Nc1ccc(C)c(C)c1	12.1
COC(=O)COc1ccc(S(=O)(=O)N2CCOCC2)cc1	13.1
CCCCN1C2CCCC1CC(NC(=O)c1cccc(OC)c1)C2 (stereo not shown)	-2.96

Compound	hERG current change (%, negative = inhibition) at 1uM [%]
CC(C)CC(=O)OCC(=O)Nc1ccccc1Sc1ccccc1	11.1
Fc1ccc(-n2cc(CNCCc3ccncc3)c(-c3ccccc3Cl)n2)cc1	-3.18
COc1ccccc1C(=O)NC(=O)CSc1nncn1C	18.2
COCCCNc1nc2c(-c3cccc(C)c3)nnn2c2ccc(Cl)cc12	13.3
COc1ccc(F)cc1C(=O)C1CCCN(C(=O)C2=C(C)OCCO2)C1 (stereo not shown)	14.5
CSC(=NC#N)N1CCN(c2ccccc2)CC1	6.71
COc1ccc(-c2noc3c2-c2nc(-c4ccccc4C)sc2CC3)cc1	15.4
O=C(N/N=C(\CC(=O)c1cccs1)C(F)(F)F)c1cccnc1	12.7
Cc1ccc(C2=NN(CC(=O)NCCN(CC(C)C)CC(C)C)C(=O)CC2)cc1	-3.88
CS(=O)(=O)Cc1cccc(C(=O)NC2CCSc3ccccc32)c1 (stereo not shown)	16.3
Cc1ccccc1C(=O)Nc1ccnn1C1CCN(Cc2ccccn2)CC1	-14.6
Cc1c(N=C/C=C2/N(C)c3ccccc3C2(C)C)c(=O)n(-c2ccccc2)n1C	-5.46
Cc1cc(N2CCN(C(=O)c3ccco3)CC2)c2ccccc2n1	-68.6
COc1cc2c(cc1OC)C(c1ccc([N+](=O)[O-])cc1)N(C(C)=O)CC2 (stereo not shown)	5.11
Cc1ccc(S(=O)(=O)c2cc3c(=O)n4ccccc4nc3n(C3CCCCC3)c2=N)cc1	-0.427
COc1ccccc1CNC(=O)C(CCSC)NS(=O)(=O)c1ccc2c(c1)oc(=O)n2C (stereo not shown)	15.7
C/C(=N\NC(=O)c1ccccc1)c1ccc(-n2ccnc2)cc1	8.54
CCCCOC(=O)C[N+](C)(C)CCOC1CC2CCC1(C)C2(C)C.[Br-] (stereo not shown)	-4.93
COc1ccc(N2CCN(C(=O)CCCSc3nc4ccccc4[nH]3)CC2)cc1	-29.6
